One assay concerns the target UST. The assay is described as follows: pooled miR-30 sensor sort-seq; sequence = guide strand. The note with it: shRNA.
The sequence TAAAACTCGTACTCGTATCTCA came in with a sensor-assay potency score (higher = more potent) of 0.226. Same read-out and setting: to TATATTTTTAATCAGTTCCATT belongs -1.14; to TTGTACACCACCTGGCTTGGGA, -0.187; to AAATAGTTGGATAAGAACCGGT, -0.125. TTCAAGAATACACTCATTGATA showed a sensor-assay potency score (higher = more potent) of -0.731. On the same count and under the same terms, to TACTCGTATCTCATCCGCTGGT belongs -0.000159; to TAACAGCAGCACATCTTCCAAC, -0.452. The same measure, in the same setting: to TTGTTGTGAATGTCTGATGTGA belongs -0.387; to TTCATTTTTAGTAAGCCTGGTT, 0.157. The same measure, in the same setting: under TTGAGGAAATGAACATGTCGAG stands -0.72.

The next assay concerns the target UTP18. The description is as above. Particulars: shRNA.
TTTGCAACAAATCATCTTCATC yielded a sensor-assay potency score (higher = more potent) of -0.536. As for TAGTGATACAGCATTATCTAAT, the sensor-assay potency score (higher = more potent) was -1.01. Same read-out and setting: under TTTATGAGCAAGAAGGACCCAT stands 0.234; under TTTTTCATCATATCCTTCCGAA, 0.00107. Turning to TTCATCTTCTTCATCCACCCAA, the sensor-assay potency score (higher = more potent) amounted to 0.245. Still for that read-out and setting: to TTCACTAGCATTTTTCATCATA belongs -0.646. The same measure, in the same setting: under TAGACATAAAGAACCTTGCTGT stands 0.607; under ATTAGCACTAAAACAAGCCTTA, 0.102; under TTAATCCATATAAACTGCCTTC, -0.603. Still for that read-out and setting: under TTTCTTGGAGACAAGAATCTTG stands -0.491; under TTCATCTTCAAGATTCCTCTTG, 0.439; under TTTTCCGCTTAGTAGTCTCTGC, -0.432.

A further assay has as its target UTP3. The description is as above. Particulars: shRNA.
In the case of TGAAACTTTAGCCAAATCCTTC, the sensor-assay potency score (higher = more potent) is -1.04. The same measure, in the same setting: to TTGATAGGTAATAGCTCTCTTT belongs -1.33; to TTTCTCTTTAGCTTTTGCCTGT, 0.173; to TAAGTGTCAACAGATGACGAAT, -1.16.

The sequence TTTCTTTACAGCATCATCCTTA returned a sensor-assay potency score (higher = more potent) of 0.221. On the same count and under the same terms, under ATCATCTCCATTTTCGTCGGTG stands -0.329; under TTTCGGTAGGTAACAAGCCTTT, -1.19.

The sequence TTTACGAACTTCACGAACCTGG registered a sensor-assay potency score (higher = more potent) of -0.0211. The same measure, in the same setting: under TTTCACTGAAACTTTAGCCAAA stands -0.944; under TTCGTCGTCCTCATCGTCCATA, -0.923.

Take TATTTCTTTATAGTACTTCAGT: the sensor-assay potency score (higher = more potent) is -0.591. On the same count and under the same terms, to TATAGTACTTCAGTTTTGCTTT belongs -0.531.

A further assay deals with UTS2D. The description is as above. The note with it: shRNA.
The sequence AAAGTTAGGAGTCCAAAGCAAA came in with a sensor-assay potency score (higher = more potent) of -1.56. The same measure, in the same setting: under TTTTAGCTTTTCCAGCTGGTTA stands -0.983.

Sequence TTATTCAGTAGAGCCAGCAATA showed a sensor-assay potency score (higher = more potent) of -1.61. On the same count and under the same terms, to TCTTTTAGCTTTTCCAGCTGGT belongs 0.0536; to TAGGAGTCCAAAGCAAACAGTG, -0.558; to TAAGATATGGTCGTCCATGCAC, -0.532.

The values above are taken from the OligoGym collection.
Also: reference of the scale not given here.
